Consider twelve compounds from PubChem BioAssay (EPA / NIEHS).

A word on the AC50: it is the concentration at which the activity in the assay is half-maximal.

Inconclusive results are not listed. Calls of active or inactive are those of the source. How the source made its calls, unless noted: active means hit-call score of the fitted dose curve at least 0.9, where 1 is the maximum; inactive means score below 0.9.

A short description of experiment [1]: ATG_NFI_CIS: Attagene CIS-FACTORIAL HepG2 Assay for human Nuclear Factor I (NFI) (AID 2282989). The note with it: HepG2 cis-regulatory reporter, NFI response element transcription; actives raise or lower the signal. The procedure, abridged: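 Read-out: reporter mRNA via RT-PCR plus capillary electrophoresis with fluorescence detection. Transiently transfected HepG2 (endogenous TF activity on cis promoters), 24 h compound exposure; gain or loss of signal fitted against DMSO.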

In experiment [2] the target is Myc proto-oncogene protein (Homo sapiens) (UniProt P01106). Nature of the experiment: ATG_Myc_CIS: Attagene CIS-FACTORIAL HepG2 Assay for human Myelocytomatosis (Myc) Proto-Oncogene Transcription Factor (AID 2282990). The note with it: HepG2, Attagene cis-reporter transcription factor activity; actives raise or lower the signal. An outline of the steps: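 Transiently transfected HepG2 cells bearing cis-promoter reporter units for endogenous transcription factors; 24 h exposure. Reporter mRNA measured by RT-PCR, 6-FAM primer extension, HpaI cut and capillary electrophoresis; bidirectional fit relative to DMSO.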

Experiment [3] in a line: ATG_NF_kB_CIS: Attagene CIS-FACTORIAL HepG2 Assay for human Nuclear Factor Kappa B (NF-kB) (AID 2282991). The note with it: HepG2 Attagene cis-factorial NF-kB reporter mRNA; actives raise or lower the signal. The procedure, abridged: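 Read-out: reporter transcript levels quantified by RT-PCR plus capillary electrophoresis of 6-FAM-labelled, HpaI-cut fragments. Transfected HepG2 cells, 24 h compound exposure, endogenous NF-kB-driven cis element; gain or loss scored versus DMSO.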

A short description of experiment [4]: ATG_NRF2_ARE_CIS: Attagene CIS-FACTORIAL HepG2 Assay for human Nuclear Factor Erythroid 2 Related Factor 2 (NFR2) response to Antioxidant Response Elements (ARE) (AID 2282992).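 On AC50: reporter mRNA level measured by RT-PCR and capillary electrophoresis fluorescence.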 The note with it: HepG2 Attagene ARE/NRF2 reporter, transcription factor activity; actives raise or lower the signal. The procedure, abridged:
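Endogenous transcription factor activity in human liver HepG2 cells is tracked via a cis-element-driven reporter within a multiplexed set. mRNA induction is read by RT-PCR and capillary electrophoresis after 24 h, with DMSO as baseline.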

Experiment [5] in a line: ATG_Oct_MLP_CIS: Attagene CIS-FACTORIAL HepG2 Assay for human Octamer-Binding Transcription Factor (Oct) (AID 2282993). The note with it: HepG2 Attagene cis-factorial Oct reporter, mRNA; actives raise or lower the signal. The procedure, abridged: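 Read-out: reporter mRNA via RT-PCR plus capillary electrophoresis of 6-FAM-labelled fragments. Transiently transfected HepG2, 24 h exposure, endogenous TF activity on cis elements. Gain or loss of signal fitted relative to DMSO.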

In experiment [6] the target is Cellular tumor antigen p53 (Homo sapiens) (UniProt P04637). Nature of the experiment: ATG_p53_CIS: Attagene CIS-FACTORIAL HepG2 Assay for human p53 Transcription Factor (AID 2282994). The note with it: HepG2 p53 cis-element reporter, Attagene mRNA; actives raise or lower the signal. The procedure, abridged:
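Steps: transfect HepG2 with multiplexed cis reporter constructs; dose chemicals 24 h; extract RNA, reverse-transcribe, PCR-amplify reporter sequences; FAM-label, HpaI-digest, resolve fragments by CE. Activity fitted both directions relative to DMSO.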

Experiment [7] deals with human Retinoic Acid Receptor beta (RARb), RARB (gene 5915) (UniProt P10826). Nature of the experiment: ATG_RARb_TRANS: Attagene TRANS-FACTORIAL HepG2 Assay for human Retinoic Acid Receptor beta (AID 2283004; active means hit-call score of the fitted dose curve at least 0.9, where 1 is the maximum). The procedure, abridged: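 HepG2, transient MRTU transfection, NR–Gal4 chimera, 24 h treatment; RT-PCR plus CE fluorescence detection of reporter mRNA; gain of signal vs DMSO.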

Experiment [8] has as its target Retinoic acid receptor alpha (Homo sapiens) (UniProt P10276). In words: ATG_RARa_TRANS: Attagene TRANS-FACTORIAL HepG2 Assay for human Retinoic Acid Receptor alpha (RARa) (AID 2283005; active means hit-call score of the fitted dose curve at least 0.9, where 1 is the maximum). An outline of the steps: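 HepG2 transiently transfected with multiplex GAL4-UAS reporter units including a human RARa–GAL4 chimera; 24 h compound exposure. Reporter mRNA quantified by RT-PCR, 6-FAM labeling and capillary electrophoresis; gain of signal versus DMSO.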

For experiment [9], the target named is Peroxisome proliferator-activated receptor gamma (Homo sapiens) (UniProt P37231). Nature of the experiment: ATG_PPARg_TRANS: Attagene TRANS-FACTORIAL HepG2 Assay for human Peroxisome Proliferator-activated Receptor-gamma (PPARg) (AID 2283007; active means hit-call score of the fitted dose curve at least 0.9, where 1 is the maximum). The procedure, abridged:
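Read-out: reporter mRNA induction, detected by fluorescence after RT-PCR and capillary electrophoresis. Transiently transfected human HepG2 liver cells carrying a chimeric NR-Gal4 construct were dosed for 24 h; activity was fitted upward relative to DMSO.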

Experiment [10] addresses Nuclear receptor subfamily 1 group I member 2 (Homo sapiens) (UniProt O75469). Nature of the experiment: ATG_PXR_TRANS: Attagene TRANS-FACTORIAL HepG2 Assay for human Pregnane X Receptor (PXR) (AID 2283008; active means hit-call score of the fitted dose curve at least 0.9, where 1 is the maximum). An outline of the steps:
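HepG2 transfected (FuGene 6) with GAL4-UAS reporter units + PXR-Gal4 chimera; dosed 24 h. Total RNA → oligo(dT) RT → PCR → 6-FAM primer extension → HpaI cut → CE. Gain-of-signal vs DMSO.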

The target in experiment [11] is human Retinoic Acid Receptor gamma (RARg), RARG (gene 5916) (UniProt P13631). Nature of the experiment: ATG_RARg_TRANS: Attagene TRANS-FACTORIAL HepG2 Assay for human Retinoic Acid Receptor gamma (RARg) (AID 2283009; active means hit-call score of the fitted dose curve at least 0.9, where 1 is the maximum). An outline of the steps: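 Transactivation of exogenous RARg-Gal4 fusion measured as reporter transcript induction after 24 h in transfected HepG2 cells. RNA reverse-transcribed, amplified, fluorescently labeled and resolved by capillary electrophoresis; increase relative to DMSO.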

Experiment [12] deals with human RAR-related Orphan Receptor beta (RORb), RORB (gene 6096) (UniProt Q92753). In words: ATG_RORb_TRANS: Attagene TRANS-FACTORIAL HepG2 Assay for human RAR-related Orphan Receptor beta (RORb) (AID 2283010; active means hit-call score of the fitted dose curve at least 0.9, where 1 is the maximum). The procedure, abridged: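 Read-out is reporter mRNA induction, quantified by RT-PCR with fluorescent capillary electrophoresis, 24 h post-dose in transiently transfected HepG2 expressing exogenous NR-Gal4 chimera. Activity fitted upward versus DMSO.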

In experiment [13] the target is human RAR-related Orphan Receptor gamma (RORg), RORC (gene 6097) (UniProt P51449). Nature of the experiment: ATG_RORg_TRANS: Attagene TRANS-FACTORIAL HepG2 Assay for human RAR-related Orphan Receptor gamma (RORg) (AID 2283011; active means hit-call score of the fitted dose curve at least 0.9, where 1 is the maximum). An outline of the steps:
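Activity is scored as increase in GAL4-UAS reporter mRNA over DMSO, detected by fluorescent RT-PCR and capillary electrophoresis in HepG2 cells transiently expressing a RORg-Gal4 chimera, 24 h after dosing.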

For experiment [14], the target named is human Peroxisome Proliferator-activated Receptor delta (PPARd), PPARD (gene 5467) (UniProt Q03181). In words: ATG_PPARd_TRANS: Attagene TRANS-FACTORIAL HepG2 Assay for human Peroxisome Proliferator-activated Receptor delta (PPARd) (AID 2283002; active means hit-call score of the fitted dose curve at least 0.9, where 1 is the maximum). An outline of the steps:
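HepG2 cells transiently transfected with GAL4-UAS multiplexed reporter units driven by exogenous chimeric NR-GAL4 proteins; 24 h compound exposure. Reporter mRNA measured by RT-PCR, 6-FAM primer extension, HpaI digestion and capillary electrophoresis; gain of signal fitted relative to DMSO.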

For experiment [15], the target named is human Peroxisome Proliferator-activated Receptor alpha (PPARa), PPARA (gene 5465) (UniProt Q07869). Nature of the experiment: ATG_PPARa_TRANS: Attagene TRANS-FACTORIAL HepG2 Assay for human Peroxisome Proliferator-activated Receptor alpha (PPARa) (AID 2283001; active means hit-call score of the fitted dose curve at least 0.9, where 1 is the maximum). An outline of the steps: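 HepG2, transient MRTU transfection, 24 h treatment. RT-PCR → FAM labelling → capillary electrophoresis. Fit vs DMSO, positive direction.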

Chain of human Retinoic Acid Receptor gamma (RARg), RARG (gene 5916) (P13631 whole entry, looked up, the tested form may be a part): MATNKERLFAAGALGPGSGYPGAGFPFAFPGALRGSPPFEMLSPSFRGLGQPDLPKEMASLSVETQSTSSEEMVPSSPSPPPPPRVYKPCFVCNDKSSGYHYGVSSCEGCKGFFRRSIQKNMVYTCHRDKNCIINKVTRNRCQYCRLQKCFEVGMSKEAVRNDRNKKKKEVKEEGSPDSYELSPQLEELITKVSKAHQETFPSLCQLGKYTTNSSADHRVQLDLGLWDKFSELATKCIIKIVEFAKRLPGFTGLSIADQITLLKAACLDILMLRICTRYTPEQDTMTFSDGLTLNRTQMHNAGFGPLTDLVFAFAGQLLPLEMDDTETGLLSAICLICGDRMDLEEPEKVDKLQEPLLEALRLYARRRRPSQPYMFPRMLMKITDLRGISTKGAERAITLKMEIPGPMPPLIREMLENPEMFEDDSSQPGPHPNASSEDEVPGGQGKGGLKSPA
Chain of Peroxisome proliferator-activated receptor gamma (Homo sapiens) (P37231 whole entry, looked up, the tested form may be a part): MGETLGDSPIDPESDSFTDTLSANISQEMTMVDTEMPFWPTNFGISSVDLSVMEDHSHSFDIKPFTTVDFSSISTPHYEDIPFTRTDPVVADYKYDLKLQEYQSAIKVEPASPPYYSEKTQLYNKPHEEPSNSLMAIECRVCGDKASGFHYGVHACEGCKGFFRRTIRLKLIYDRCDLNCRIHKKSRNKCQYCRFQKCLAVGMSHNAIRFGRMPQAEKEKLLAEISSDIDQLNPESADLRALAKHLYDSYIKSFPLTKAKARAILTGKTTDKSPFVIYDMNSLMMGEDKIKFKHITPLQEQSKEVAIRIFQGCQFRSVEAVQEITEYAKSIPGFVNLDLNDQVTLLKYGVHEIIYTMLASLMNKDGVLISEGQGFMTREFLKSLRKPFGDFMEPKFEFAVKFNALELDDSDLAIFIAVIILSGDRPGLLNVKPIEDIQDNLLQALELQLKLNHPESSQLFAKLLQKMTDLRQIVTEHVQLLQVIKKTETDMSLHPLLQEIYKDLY
Chain of human Peroxisome Proliferator-activated Receptor delta (PPARd), PPARD (gene 5467) (Q03181 whole entry, looked up, the tested form may be a part): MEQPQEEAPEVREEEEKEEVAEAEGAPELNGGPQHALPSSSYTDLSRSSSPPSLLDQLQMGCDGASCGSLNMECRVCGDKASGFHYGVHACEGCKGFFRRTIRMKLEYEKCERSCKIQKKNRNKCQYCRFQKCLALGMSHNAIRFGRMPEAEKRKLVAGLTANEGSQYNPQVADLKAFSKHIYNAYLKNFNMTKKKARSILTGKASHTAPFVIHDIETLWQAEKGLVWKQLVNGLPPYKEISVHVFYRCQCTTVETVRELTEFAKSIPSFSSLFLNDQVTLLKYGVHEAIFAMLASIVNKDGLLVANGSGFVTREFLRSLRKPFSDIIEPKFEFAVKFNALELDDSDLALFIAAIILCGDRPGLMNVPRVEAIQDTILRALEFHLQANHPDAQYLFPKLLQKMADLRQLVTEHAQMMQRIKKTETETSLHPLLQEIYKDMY
Chain of Myc proto-oncogene protein (Homo sapiens) (P01106 whole entry, looked up): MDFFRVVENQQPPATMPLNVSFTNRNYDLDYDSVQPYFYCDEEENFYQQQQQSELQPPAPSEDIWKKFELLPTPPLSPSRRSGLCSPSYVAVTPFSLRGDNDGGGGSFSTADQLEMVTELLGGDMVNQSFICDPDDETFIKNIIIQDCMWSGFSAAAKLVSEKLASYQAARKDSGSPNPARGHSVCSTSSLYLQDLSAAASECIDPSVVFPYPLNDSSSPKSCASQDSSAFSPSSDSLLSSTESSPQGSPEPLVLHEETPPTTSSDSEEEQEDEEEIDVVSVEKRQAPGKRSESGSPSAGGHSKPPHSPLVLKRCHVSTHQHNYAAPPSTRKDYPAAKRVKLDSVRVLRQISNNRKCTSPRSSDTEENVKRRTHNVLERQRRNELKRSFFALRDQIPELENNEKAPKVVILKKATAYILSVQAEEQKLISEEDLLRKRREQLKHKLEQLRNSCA
Chain of Cellular tumor antigen p53 (Homo sapiens) (P04637 whole entry, looked up, the tested form may be a part): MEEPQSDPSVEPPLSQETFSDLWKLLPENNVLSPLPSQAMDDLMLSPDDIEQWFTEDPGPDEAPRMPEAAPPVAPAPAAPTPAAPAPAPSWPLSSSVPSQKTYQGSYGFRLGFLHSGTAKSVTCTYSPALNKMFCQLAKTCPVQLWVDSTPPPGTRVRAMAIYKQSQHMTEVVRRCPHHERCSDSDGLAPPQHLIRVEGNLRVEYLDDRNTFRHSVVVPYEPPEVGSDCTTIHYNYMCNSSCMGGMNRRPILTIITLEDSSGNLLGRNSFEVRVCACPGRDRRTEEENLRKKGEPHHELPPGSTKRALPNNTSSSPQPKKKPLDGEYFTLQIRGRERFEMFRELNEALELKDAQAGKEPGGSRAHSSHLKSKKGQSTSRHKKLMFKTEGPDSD
Chain of human RAR-related Orphan Receptor gamma (RORg), RORC (gene 6097) (P51449 whole entry, looked up, the tested form may be a part): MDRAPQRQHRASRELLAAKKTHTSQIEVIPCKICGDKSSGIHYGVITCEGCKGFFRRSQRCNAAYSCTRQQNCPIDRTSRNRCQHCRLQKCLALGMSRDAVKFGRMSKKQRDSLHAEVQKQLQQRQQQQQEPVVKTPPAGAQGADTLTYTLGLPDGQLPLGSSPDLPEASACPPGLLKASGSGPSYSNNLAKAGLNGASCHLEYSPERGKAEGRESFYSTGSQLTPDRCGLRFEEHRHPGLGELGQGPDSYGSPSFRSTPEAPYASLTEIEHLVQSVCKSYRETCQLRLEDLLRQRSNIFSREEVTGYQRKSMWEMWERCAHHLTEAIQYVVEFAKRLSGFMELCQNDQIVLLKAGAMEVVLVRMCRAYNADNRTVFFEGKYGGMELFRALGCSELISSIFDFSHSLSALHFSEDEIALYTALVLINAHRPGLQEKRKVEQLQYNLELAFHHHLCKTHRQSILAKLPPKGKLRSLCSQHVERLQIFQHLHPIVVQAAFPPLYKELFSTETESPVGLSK
Chain of Retinoic acid receptor alpha (Homo sapiens) (P10276 whole entry, looked up, the tested form may be a part): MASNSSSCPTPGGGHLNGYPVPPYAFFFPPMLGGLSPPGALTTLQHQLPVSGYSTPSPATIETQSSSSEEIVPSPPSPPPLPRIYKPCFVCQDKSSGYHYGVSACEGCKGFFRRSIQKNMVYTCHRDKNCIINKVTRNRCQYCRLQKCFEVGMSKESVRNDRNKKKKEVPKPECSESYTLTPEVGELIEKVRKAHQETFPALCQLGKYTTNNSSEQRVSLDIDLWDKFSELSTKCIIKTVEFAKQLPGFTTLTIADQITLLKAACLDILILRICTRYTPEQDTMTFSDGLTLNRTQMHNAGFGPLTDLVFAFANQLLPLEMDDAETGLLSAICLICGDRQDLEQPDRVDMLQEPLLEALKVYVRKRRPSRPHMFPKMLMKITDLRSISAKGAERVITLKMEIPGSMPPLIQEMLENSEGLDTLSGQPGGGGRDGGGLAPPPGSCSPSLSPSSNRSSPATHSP
Chain of human RAR-related Orphan Receptor beta (RORb), RORB (gene 6096) (Q92753 whole entry, looked up, the tested form may be a part): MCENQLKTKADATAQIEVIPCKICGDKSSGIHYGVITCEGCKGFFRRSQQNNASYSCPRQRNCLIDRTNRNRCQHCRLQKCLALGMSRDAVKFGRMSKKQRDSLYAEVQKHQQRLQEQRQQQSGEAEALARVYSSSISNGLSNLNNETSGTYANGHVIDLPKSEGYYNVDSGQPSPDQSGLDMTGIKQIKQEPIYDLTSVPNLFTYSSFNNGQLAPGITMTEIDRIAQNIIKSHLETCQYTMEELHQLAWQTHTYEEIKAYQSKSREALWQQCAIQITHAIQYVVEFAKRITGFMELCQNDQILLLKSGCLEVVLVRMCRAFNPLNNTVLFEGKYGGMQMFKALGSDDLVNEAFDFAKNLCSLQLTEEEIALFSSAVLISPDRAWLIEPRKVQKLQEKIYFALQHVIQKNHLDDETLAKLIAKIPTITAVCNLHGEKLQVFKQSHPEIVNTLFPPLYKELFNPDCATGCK
Chain of human Retinoic Acid Receptor beta (RARb), RARB (gene 5915) (P10826 whole entry, looked up, the tested form may be a part): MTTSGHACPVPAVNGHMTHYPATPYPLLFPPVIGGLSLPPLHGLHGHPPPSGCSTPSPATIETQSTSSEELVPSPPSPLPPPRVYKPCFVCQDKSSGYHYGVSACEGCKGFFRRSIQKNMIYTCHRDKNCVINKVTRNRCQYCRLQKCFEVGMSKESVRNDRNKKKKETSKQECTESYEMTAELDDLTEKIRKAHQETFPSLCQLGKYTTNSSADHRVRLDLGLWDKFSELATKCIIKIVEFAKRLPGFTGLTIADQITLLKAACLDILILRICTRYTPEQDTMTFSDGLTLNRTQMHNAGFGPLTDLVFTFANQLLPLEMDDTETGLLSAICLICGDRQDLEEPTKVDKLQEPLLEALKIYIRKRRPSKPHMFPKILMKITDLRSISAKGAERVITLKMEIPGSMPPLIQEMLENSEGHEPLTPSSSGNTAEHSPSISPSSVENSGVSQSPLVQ
Chain of Nuclear receptor subfamily 1 group I member 2 (Homo sapiens) (O75469 whole entry, looked up, the tested form may be a part): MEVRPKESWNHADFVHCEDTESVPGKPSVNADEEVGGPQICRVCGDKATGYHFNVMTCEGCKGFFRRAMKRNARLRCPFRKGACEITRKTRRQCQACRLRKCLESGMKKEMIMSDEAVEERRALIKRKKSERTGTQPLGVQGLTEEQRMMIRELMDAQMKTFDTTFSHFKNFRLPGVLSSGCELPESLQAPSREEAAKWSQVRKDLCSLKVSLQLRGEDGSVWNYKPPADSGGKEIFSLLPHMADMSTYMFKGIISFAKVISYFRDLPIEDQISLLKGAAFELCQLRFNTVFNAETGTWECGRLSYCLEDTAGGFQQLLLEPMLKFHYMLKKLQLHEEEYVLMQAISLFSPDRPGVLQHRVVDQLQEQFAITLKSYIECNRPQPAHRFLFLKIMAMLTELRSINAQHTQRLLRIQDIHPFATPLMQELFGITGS

Turning to `CCCNC(=O)NS(=O)(=O)c1ccc(Cl)cc1`, the call in experiment [1], in experiment [2], in [3], in experiment [4], in experiment [5] and in experiment [6] was inactive. Also, the call in experiment [7], in [8], in experiment [9], in [10], in [11] and in experiment [12] was inactive. The outcome in [13] was inactive.

Regarding `CNC(=S)N(C)C`, the compound was called inactive in experiment [1], in experiment [2], in experiment [3], in experiment [4], in experiment [5] and in [6]. Further, the compound was classed as inactive in experiment [8], in [9], in experiment [10] and in [13].

For `O=S(=O)(Oc1ccc(Cl)cc1Cl)c1ccccc1`, the result in experiment [1], in [2], in [3], in experiment [5] and in experiment [14] was inactive. Besides, the AC50 in [4] was 11.5 µM (active); in [9], 29.5 µM (active); in experiment [10], 2.19 µM (active).

`SCCc1cnccn1`: the compound was called inactive in experiment [1], in [2], in experiment [4], in experiment [5], in [9] and in [10]. In addition, in [13], the outcome was inactive. For the same compound, the half-maximal activity concentration (AC50) in [3] was 47.7 µM (active); in experiment [6], 46.4 µM (active).

As to `CCCCCCCOC(=O)CCC`, the compound was called inactive in experiment [1], in experiment [2], in experiment [3], in experiment [4], in experiment [5] and in experiment [15]. In addition, the compound was called inactive in experiment [14], in experiment [11] and in [12].

Consider `OC1CCCC1`, for which the compound was classed as inactive in experiment [1], in experiment [2], in experiment [3], in [4], in [5] and in [14]. The compound was classed as inactive in [8], in experiment [12] and in experiment [13].

On to `Nc1ccc(Cl)cc1Cl`, for which the result in experiment [1], in [2], in [3], in experiment [4], in experiment [5] and in experiment [6] was inactive. Also, the call in experiment [10] and in experiment [13] was inactive.

Regarding `Nc1ncn([C@@H]2O[C@H](CO)[C@@H](O)[C@H]2O)c(=O)n1`, the result in [1], in experiment [2], in experiment [3], in [4], in [8] and in experiment [9] was inactive. Moreover, the compound was classed as inactive in experiment [10] and in experiment [11]. In addition, the figures for the AC50 in experiment [5] and in experiment [6] were 8.32 µM (active) and 2.1 µM (active), respectively.

For the compound `c1c[nH]cn1`, the outcome in [1], in experiment [2], in experiment [3], in [4], in experiment [5] and in experiment [6] was inactive. For the same compound, the result in experiment [7], in experiment [8], in [10], in [11] and in experiment [12] was inactive.

For `Cn1c(=O)[nH]c2ncn(C)c2c1=O`, the outcome in [1], in experiment [2], in experiment [3], in experiment [4], in experiment [5] and in experiment [6] was inactive. The call in experiment [8], in experiment [10], in [11] and in experiment [12] was inactive.

Consider `O=C(c1ccccc1)C1CCC1`, for which the outcome in experiment [1], in [2], in experiment [3], in experiment [4], in [5] and in [14] was inactive. The compound was classed as inactive in experiment [9], in [10] and in experiment [12].

`O=C1CCCC1`: the compound was called inactive in experiment [1], in experiment [2], in experiment [3], in [4], in [5] and in experiment [6]. In addition, the call in experiment [7], in [8], in experiment [11], in experiment [12] and in experiment [13] was inactive.
